According to PubChem BioAssay:
Calls of active or inactive are those of the source.

target: Homeobox protein Hox-A13 (Mus musculus) (UniProt Q62424); test: inhibitors of HoxA13-DNA binding, primary screen, biochemical, fluorescence polarization, labeled oligonucleotide (AID 1185); details: 15 min, higher = more signal, called active from +8 up or from −8 down
Sequence (Q62424 whole entry, looked up): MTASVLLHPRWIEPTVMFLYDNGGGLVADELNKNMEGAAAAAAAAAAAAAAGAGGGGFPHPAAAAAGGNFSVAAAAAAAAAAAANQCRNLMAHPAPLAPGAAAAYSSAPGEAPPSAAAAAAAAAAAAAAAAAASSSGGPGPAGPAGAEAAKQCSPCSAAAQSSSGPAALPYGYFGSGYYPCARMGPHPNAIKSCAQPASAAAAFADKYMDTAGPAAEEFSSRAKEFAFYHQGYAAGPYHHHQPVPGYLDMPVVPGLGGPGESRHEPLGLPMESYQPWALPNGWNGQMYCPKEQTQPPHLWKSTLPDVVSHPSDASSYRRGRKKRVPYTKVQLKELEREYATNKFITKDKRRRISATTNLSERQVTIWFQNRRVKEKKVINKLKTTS

Which z-score does the source give for `CCCC=C(CCC)[C@@H](NC(=O)c1ccc(-c2ccccc2)cc1)c1ccc(C(=O)OC)cc1` here?
The z-score was -0.539 (inactive).

`COC(=O)[C@@]1(Cc2ccccc2)[C@H]2c3cc(C(=O)N4CCCC4)n(Cc4ccccn4)c3C[C@H]2CN1C(=O)c1ccccc1` was tested. Which z-score did it give?
Its z-score is -6.05 (inactive).

How did the z-score turn out when `O=C(CS)NCCCCCNC(=O)[C@@H]1C[C@@H]2C(=O)N[C@@H](Cc3ccccc3)C(=O)N2[C@@H]1c1ccc(O)cc1` was run?
Its z-score is -2.5 (inactive).

With `CC(C)C[C@@H]1NC(=O)[C@H]2C[C@@H](C(=O)NCCCCCCN(C)C)[C@@H](c3cccc(OCCO)c3)N2C1=O` as the compound, how does the z-score read?
Its z-score is -4 (inactive).

Which z-score does the source give for `COCCCNC(=O)[C@@]1(CCS(=O)(=O)c2ccccc2)N=C(c2ccc(OCCCO)cc2)O[C@H]1c1ccccc1` here?
The z-score was -6.18 (inactive).

With `Cc1ccc(S[C@]2(C(=O)NCC(F)(F)F)CC(=O)N(Cc3ccccc3Cl)[C@@H]2c2ccc(CO)cc2I)cc1` as the compound, how does the z-score read?
The z-score was -2.61 (inactive).

With `O=C1O[C@@H](c2ccccc2)[C@@H](c2ccccc2)N2[C@@H](c3ccc(OCCO)cc3)[C@]3(C(=O)Nc4ccc(C#CCCO)cc43)[C@@H](C(=O)N3CCCCCCC3)[C@H]12` as the compound, how does the z-score read?
The z-score was -12.2 (active).

For `CCOC(=O)C1=CCC(c2cc3ccccc3[nH]2)NC1` (stereo unspecified), which z-score is on record?
The z-score was -1.51 (inactive).

`O=C1NC(=O)C2C1C=CC(C(O)Cc1ccccc1)N2Nc1ccccn1` (stereo unspecified) was tested. Which z-score did it give?
Its z-score is -3.75 (inactive).

With `C#C[C@@H]1Oc2ccccc2S(=O)(=O)N2CCC[C@H]12` as the compound, how does the z-score read?
The z-score was -0.61 (inactive).

With `COc1ccc([Si](C)(C)[C@H]2[C@H](CCO)O[C@@]3(C(=O)N(Cc4cccc(NC(=O)[C@H](C)O)c4)c4ccccc43)[C@@H]2C)cc1` as the compound, how does the z-score read?
Its z-score is -6.16 (inactive).

How did the z-score turn out when `C=CCOC(=O)[C@H]1[C@@H]2C(=O)O[C@@H](c3ccccc3)[C@@H](c3ccccc3)N2[C@@H](c2ccc(OCCOC(=O)[C@H]3C[C@H]4C(=O)N5CCC[C@H]5C(=O)N4[C@H]3c3cccc(OCCO)c3)cc2)[C@]12C(=O)Nc1ccc(I)cc12` was run?
Its z-score is -1.27 (inactive).

`C=C(/C(=C/C[C@@H](OC(=O)c1ccncc1)c1ccc(OCCO)cc1)c1cnc2ccccc2c1)C(C)C` was tested. Which z-score did it give?
The z-score was -5.46 (inactive).

`O=C1C[C@]2(c3ccc([N+](=O)[O-])cc3)C(=O)N(CCN3CCOCC3)c3cc(CO)ccc3[C@H]2N1CC12CC3CC(CC(C3)C1)C2` was tested. Which z-score did it give?
The z-score was -2.32 (inactive).

`CC(C)C[C@@H]1NC(=O)[C@H]2C[C@@H](C(=O)O)[C@@H](c3ccc(O)cc3)N2C1=O` was tested. Which z-score did it give?
The z-score was -2.19 (inactive).

With `COCCOC(=O)N1C(=O)[C@@]2(c3cc(C#Cc4ccc(OC)cc4)ccc31)[C@H](c1ccc(O)cc1)N1[C@H](c3ccccc3)[C@H](c3ccccc3)OC(=O)[C@H]1[C@@H]2C(N)=O` as the compound, how does the z-score read?
The z-score was -1.15 (inactive).

How did the z-score turn out when `CC(C)NC(=O)[C@@]1(C)c2ccccc2C(=O)N(Cc2cc(F)cc(C(F)(F)F)c2)[C@H]1c1ccc(CO)cc1` was run?
The z-score was -3.73 (inactive).

Which z-score does the source give for `COCCOC(=O)N1C(=O)[C@@]2(c3ccccc31)[C@H](C(N)=O)[C@H]1C(=O)O[C@H](c3ccccc3)[C@H](c3ccccc3)N1[C@@H]2c1ccccc1OCCO` here?
The z-score was -4.4 (inactive).

Which z-score does the source give for `CN1C(=O)C2C=CC(C(O)c3ccc(I)cc3)N(NC(=O)OC(C)(C)C)C2C1=O` (stereo unspecified) here?
Its z-score is -2.75 (inactive).

Which z-score does the source give for `C=CCC(OC(C)=O)[C@@H]1[C@@H](N(Cc2cc3ccccc3o2)C(=O)Cc2ccc(F)cc2)c2cc(OCCCO)ccc2N1C(=O)Cc1ccc(OC)cc1` (stereo partly specified) here?
Its z-score is -2.68 (inactive).

For `CN1C(=O)C2C=CC(C(O)C(c3ccccc3)c3ccccc3)N(NC(=O)OC(C)(C)C)C2C1=O` (stereo unspecified), which z-score is on record?
The z-score was -4.08 (inactive).

With `COCCCNC(=O)[C@]1(CCC(=O)OC(C)(C)C)N=C(c2ccc(OCCCO)cc2)O[C@@H]1c1ccccc1N=[N+]=[N-]` as the compound, how does the z-score read?
The z-score was -4.03 (inactive).

Which z-score does the source give for `O=C1O[C@@H](c2ccccc2)[C@@H](c2ccccc2)N2[C@@H](c3ccccc3OCCO)[C@]3(C(=O)Nc4ccc(C#CCCO)cc43)[C@@H](C(=O)O)[C@H]12` here?
The z-score was -5.33 (inactive).

With `CN1C(=O)C2C(C1=O)C1C=C(CCCO)C2C(c2ccc(CN3CCCC3)cc2)N1C` (stereo unspecified) as the compound, how does the z-score read?
Its z-score is -7.16 (inactive).

Which z-score does the source give for `COC(=O)[C@@]1(Cc2ccc(F)cc2)[C@@H]2C(=CC(=O)[C@H]2CC(=O)C(=O)N(C)C)CN1C(=O)c1ccccc1` here?
The z-score was -2.5 (inactive).

With `[N-]=[N+]=NCc1ccccc1C[C@]1(C(=O)NCc2ccccc2)N=C(c2ccc(OCCCO)cc2)O[C@H]1c1ccccc1N=[N+]=[N-]` as the compound, how does the z-score read?
The z-score was 0.378 (inactive).

For `C=C(COC)/C(=C/C[C@H](OC(=O)c1ccncc1)c1ccc(CO)o1)c1cc(C(=O)OC)ccc1OC`, which z-score is on record?
The z-score was -5.06 (inactive).

`CS(=O)(=O)CCOC(=O)C1=CC(CCCO)=CC(c2cccs2)N(Cc2cccc(OC(F)(F)F)c2)C=C1C(=O)OCCS(C)(=O)=O` (stereo unspecified) was tested. Which z-score did it give?
The z-score was -4.22 (inactive).

Which z-score does the source give for `CCCNC(=O)[C@@H]1c2ccccc2C(=O)N(Cc2ccccc2Cl)[C@H]1c1ccc(CO)cc1` here?
Its z-score is -2.59 (inactive).

Which z-score does the source give for `CCc1cccc(NC(=O)O[C@H]2[C@H](OC(=O)Nc3ccc4c(c3)OCO4)[C@@H](OC(=O)Nc3ccc4c(c3)OCO4)[C@@H](OC)O[C@@H]2CO)c1` here?
The z-score was -6.22 (inactive).

With `COC(=O)[C@@]1(Cc2ccc(OC)cc2)[C@H]2c3cc(C(=O)N4CCCC4)n(Cc4cc(F)c(F)c(F)c4)c3C[C@H]2CN1C(=O)c1ccccc1` as the compound, how does the z-score read?
Its z-score is -2.27 (inactive).

How did the z-score turn out when `CN(C)C(=O)[C@@]1(Cc2ccccc2)N=C(c2ccc(OCCCO)cc2)O[C@H]1c1ccccc1CN=[N+]=[N-]` was run?
The z-score was -1.69 (inactive).

Which z-score does the source give for `COc1ccc([Si](C)(C)[C@@H]2[C@@H](CCO)O[C@]3(C(=O)N(Cc4ccc(NC(C)=O)cc4)c4ccccc43)[C@H]2C)cc1` here?
The z-score was -5.34 (inactive).

With `O=C1O[C@@H](c2ccccc2)[C@@H](c2ccccc2)N2[C@@H](c3ccc(O)cc3)[C@]3(C(=O)Nc4ccccc43)[C@@H](C(=O)O)[C@H]12` as the compound, how does the z-score read?
Its z-score is -4.72 (inactive).

Which z-score does the source give for `O=C1c2ccccc2[C@@]2(Cc3ccccc3N(C3CC3)C2=O)[C@H](c2ccc(CO)cc2)N1Cc1ccccc1C(F)(F)F` here?
Its z-score is -2 (inactive).

How did the z-score turn out when `O[C@@H](Cc1ccccc1)[C@H]1C2C=CCCC(c3ccccc3)=C2CN1Cc1cccc(Cl)c1` (stereo partly specified) was run?
The z-score was -5.87 (inactive).
